Laboratory results taken from PubChem BioAssay AID868 (SRMLSC, 2007).
In all, about 190,000 compounds went through this assay and about 3,500 (1.8%) were called active. Many of the other results were omitted from the sample, so actives are more common in it than they were. Values without a mark were called inactive.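 The calls were made as follows: active = inhibition above a set limit, 3 SD over mean compound inhibition (cut at about 8.4% in these data); inactive = the rest.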

Experiment: RAM signaling blockers in budding yeast – dse1pr::URA3 reporter, 5-FOA selection, primary screen (AID 868);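 also: 0% = DMSO-only wells with no growth and 100% = 10 µM 1-NA-PP1 full growth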
Details: S. cerevisiae dse1pr::URA3 reporter, 5-FOA growth OD615, 2 d; at 50 µM; active compounds read high; analog-sensitive cbk1-as2 kinase mutant strain

| Structure (SMILES) | inhibition |
| --- | --- |
| Cn1c(=NC(=O)c2ccc3c(c2)OCCO3)sc2cc(S(C)(=O)=O)ccc21 | 3.99% |
| O=C(O)c1cnn2c(C(F)(F)F)cc(-c3ccccc3)nc12 | 0.53% |
| O=C(Nc1ccccc1C(=O)N1CCCCCC1)c1ccccc1Cl | -0.13% |
| Cc1n[nH]c(=O)n1-c1ccc(C(C)C)cc1 | 0.86% |
| COc1ccc(OCc2cccc(C(=O)N3CCCC3)c2)cc1 | -0.11% |
| Cc1nn(-c2ccccc2)c(C)c1NC(=O)CCl | 3.63% |
| N#Cc1ccc(-c2ccc(Cl)cc2)nc1Oc1ccc(F)cc1 | 3.94% |
| COc1cc(/C=C2/C(=O)ON=C2C)ccc1OCc1ccccc1F | 11.4% (active) |
| O=c1[nH]n2c(-c3ccccc3)nc(O)c2c2ccccc12 | 2.15% |
| COc1c(Br)cc2c(C)c(C(=O)N3CCOCC3)oc2c1Br | 13.5% (active) |
| Cc1ccc(CCC(=O)Nc2ncc(Cc3cc(Cl)ccc3Cl)s2)o1 | 14% (active) |
| CC(NC(=O)CCC(=O)N1CCN(S(=O)(=O)c2ccc(Cl)cc2)CC1)c1ccccc1 (stereo not given) | 2.73% |
| CCOC(=O)c1sc2nc(C)nc(SCC(N)=O)c2c1C | 1.57% |
| COCCNC(=S)N1CCC(NC(=O)C23CC4CC(CC(C4)C2)C3)CC1 | -0.25% |
| CCCN(CCC)C(=S)Nc1cc(C(=O)OC)ccc1C(=O)OC | -0.65% |
| COc1ccc(C2CC(=O)n3c(nc4ccccc43)S2)cc1OC (stereo not given) | 3.3% |
| CCOC(=O)/C(C#N)=C/c1ccc(N2CCCCC2)cc1 | 1.57% |
| Cn1c2ccccc2c(=O)c2c(O)cccc21 | 11.3% (active) |
| CC(=O)c1ccc(S(=O)(=O)Nc2ccc(C(=O)NCC(c3ccccc3)N(C)C)cc2)cc1 (stereo not given) | 1.76% |
| Cc1ccc(N=Cc2c(O)cc(C)oc2=O)c(C)c1 | 0.38% |
| N/C(=N\OC(=O)Cc1ccc([N+](=O)[O-])cc1)c1ccccn1 | 1.23% |
| COC(=O)C(C)NC(=O)COc1ccc2ccccc2c1 (stereo not given) | 1.01% |
| Cc1ccc(C2C3=C(Nc4[nH]n(-c5ccccc5)c(=O)c42)c2ccccc2C3=O)cc1 (stereo not given) | 4.88% |

| Structure (SMILES) | inhibition |
| --- | --- |
| O=c1c2ccccc2c(-c2ccccc2)nn1Cc1ccccc1 | 6.51% |
| COC(=O)Cc1ccc(Oc2ncc(C(F)(F)F)cc2Cl)cc1 | 0.6% |
| Cc1ccc(-c2noc(CSc3nnc(-c4ccncc4)n3-c3ccc(F)cc3)n2)cc1 | 2.42% |
| CCOc1ccc(CN(Cc2ccco2)C(c2cccs2)c2nnnn2C(C)(C)C)cc1 (stereo not given) | 15.1% (active) |
| COc1cc(NC(=S)N2CCCC(C)C2)cc(OC)c1OC (stereo not given) | 2.19% |
| C/C=C(\C)C(=O)NCCN1C2=NC[C@H](Cc3ccc(O)cc3)N2C[C@@H]1Cc1ccc(OC)cc1 | -1.63% |
| CCOc1cc(/C=N/O)cc(Br)c1OC | 0.34% |
| O=C(Oc1cccc(O)c1)C1CCCCC1 | -0.74% |
| Cc1noc(NS(=O)(=O)c2ccc(NC(=O)C34CCC(CC3)C4)cc2)c1C | 2.19% |
| O=C(/C=C/c1ccc(Cl)c([N+](=O)[O-])c1)c1cccnc1 | 1.34% |
| COc1ccc(/C=C/C(=O)OCC(=O)Nc2cccc(Oc3ccccc3)c2)c(OC)c1 | 16.7% (active) |
| Cc1cc(/C=C2/C(=N)N3C(=NC2=O)SN=C3S(C)(=O)=O)c(C)n1-c1ccccc1 | 4.35% |
| COC(=O)c1ccc(NCC(=O)c2ccccc2)cc1 | 0.14% |
| Cc1c(C=O)c2ccccc2n1CC(=O)O | 0% |
| COCCNC(=O)C(OC(=O)c1cccs1)c1ccc(F)cc1 (stereo not given) | 0.51% |
| O=C(c1cc2sccc2n1Cc1ccc(F)cc1)N1CCc2ccccc21 | 2.22% |
| CC(C)CNC(=O)COC(=O)c1ccccc1OCC(=O)Nc1ccc(Br)cc1 | 1.56% |
| COc1cccc(OC)c1C(=O)Nc1ccc(N2CCCCC2)cc1 | 0.91% |
| OCCC1CN(Cc2ccccc2-c2ccco2)CCN1Cc1ccsc1 (stereo not given) | 0.13% |
| Cc1ccc(NC(=O)COc2ccc(-n3ccnc3)cc2)cc1Cl | 19.6% (active) |
| C/C(N)=C(/C#N)C(=O)COC(=O)CNS(=O)(=O)c1ccc(C)cc1 | -0.96% |
| COc1cccc(NS(=O)(=O)c2ccc3[nH]cc(C(=O)NCCCOC(C)C)c(=O)c3c2)c1 | 9.49% (active) |
| COC(=O)CCCCCN1C(=O)NC(c2ccc(-c3ccccc3)cc2)C(C(=O)OCc2ccccc2)=C1C (stereo not given) | 15.8% (active) |

| Structure (SMILES) | inhibition |
| --- | --- |
| CN(C)C(CNC(=O)Cc1ccc([N+](=O)[O-])cc1)c1ccccc1 (stereo not given) | -0.62% |
| COC(=O)C1=C(C)N(C)C(=S)NC1c1cc(OC)ccc1OC (stereo not given) | 0.25% |
| COc1ccc(/C(C)=N/NC(=O)CCC(=O)Nc2ccc(Cl)cc2Cl)c(OC)c1 | 0.4% |
| Cc1c(Nc2cc(N3CCCC(C)C3)c3nonc3c2[N+](=O)[O-])c(=O)n(-c2ccccc2)n1C (stereo not given) | 8.7% (active) |
| Cc1cc(C)cc(NC(=O)CSc2ccccc2)c1 | 1.47% |
| CC(C)Nc1nnc(SCC(=O)/C=C2\N(C)c3ccccc3C2(C)C)s1 | 10.6% (active) |
| Cc1c(CN2CCC(C)CC2)c(=O)n(-c2ccccc2)n1C | 0.66% |
| CS(=O)(=O)N1CCc2cc(C(=O)Nc3ccccc3)ccc21 | 3.82% |
| C/C(N)=C(/C#N)C(=O)COC(=O)c1cc(-c2cccc(Br)c2)nc2ccccc12 | 4.74% |
| CCC(C(=O)OCC(=O)Nc1ccccc1-c1ccccc1)c1ccccc1 (stereo not given) | 6.39% |
| Cc1ccc(N=Cc2c(O)n(-c3nccs3)c(=O)c3ccccc23)c(C)c1 | 8.99% (active) |
| COc1ccc2c(c1)CCC/C2=N\OC(=O)c1ccccc1F | 0% |
| CCOc1cc(/C=C2/C(=N)N3OC(C)=CC3=NC2=O)ccc1OC | 4.09% |
| CCc1ccccc1NC(=O)Cc1cn(C)c2ccccc12 | 1.88% |
| O=c1cnnc(Nc2ccccc2F)[nH]1 | 0.79% |
| COc1ccc(/C(C)=N/Nc2cc(C(F)(F)F)ccc2Cl)c(OC)c1 | 13.5% (active) |
| C=CCOC(=O)C1=C(C)OC(N)=C(C#N)C1c1ccc(F)cc1 (stereo not given) | 1.6% |
| Cc1c(C=O)n(C)n(-c2ccccc2)c1=O | 2.38% |
| CC1CCN(C(=S)c2cccc(O)c2)CC1 | 0.5% |
| Cc1cc(C)n2nc(SCC(N)=O)nc2n1 | -0.25% |
| COc1ccc2nc(Nc3nc(-c4cc5ccccc5oc4=O)cs3)sc2c1 | 3.98% |
| CCc1ccccc1NC(=S)N(CCN1CCCCCC1)Cc1ccco1 | -0.63% |
| CCOC(=O)C1CCCN(C(=O)COc2ccc(N(C)S(=O)(=O)c3ccc(C)cc3)cc2)C1 (stereo not given) | -0.86% |

| Structure (SMILES) | inhibition |
| --- | --- |
| CCOC(=O)c1c(NC(=S)NC(=O)c2ccco2)sc2c1CCCC2 | 4.55% |
| CN1C(=O)/C(=N/OC(=O)c2ccccc2Br)c2ccccc21 | 4.91% |
| COc1cccc(NC(=O)NCc2ccc(F)cc2)c1 | 5.02% |
| COc1cc(C2C(C(=O)c3ccc(C)o3)=C(O)C(=O)N2Cc2cccnc2)ccc1O (stereo not given) | 0.23% |
| CCc1ccc(-n2c(=S)sc3c(=O)n(-c4ccccc4OC)c(=S)[nH]c32)cc1 | 5.97% |
| O=C(NCCc1ccc(F)cc1)c1n[nH]c2ccccc12 | -0.97% |
| N#Cc1c(C(F)(F)F)cc(-c2ccc(Cl)cc2)nc1SCC(=O)O | 2.99% |
| CCOC(=O)C1=C(C)N=C2c3ccccc3C(=O)C2C1c1ccc(Br)cc1 (stereo not given) | 1.62% |
| CCN(C(=O)COC(=O)/C=C/c1nc2ccccc2s1)C1CCS(=O)(=O)C1 (stereo not given) | 2.32% |
| O=C(OCc1ccc(Br)cc1)c1cccc(-c2nnc(-c3ccccc3)o2)c1 | 12% (active) |
| CCN(C(=O)CSc1nc2ccccc2n1CC)C1CCS(=O)(=O)C1 (stereo not given) | 0.65% |
| CCOC(=O)c1c(NC(=O)CCC(=O)NCc2ccco2)sc2c1CCCC2 | 9.97% (active) |
| O=[N+]([O-])c1cc(S(=O)(=O)CCCN2CCOCC2)ccc1F | -0.13% |
| NS(=O)(=O)c1cccc(NC(=O)CSc2nc3ccccc3n2-c2ccccc2)c1 | 6.21% |
| OCC(CO)(CO)NCc1ccc(-c2ccccc2)cc1 | 1.38% |
| Cc1cc(OC(=O)c2ccccc2Cl)ccc1N1C(=O)CCC1=O | -1.28% |
| COc1cccc(NC(=O)c2ccc3c(SCC(=O)O)c4c(nc3c2)CCCC4)c1 | 6.04% |
| Cc1ccc(S(=O)(=O)NC(C)C(=O)Nc2ccccc2C(=O)N2CCCC2)cc1 (stereo not given) | 0.67% |
| CC(=O)Nc1ccc(Nc2nc3c(S(=O)(=O)c4ccc(C)c(C)c4)nnn3c3ccccc23)cc1 | 7.93% |
| Cc1cccc(CSc2nnc(C)c(=O)n2N)c1 | 0.13% |
| CCOC(=O)CC(=O)CSc1nc(-c2ccccc2)cc(-c2ccc(Cl)cc2)c1C#N | 13.1% (active) |
